Screening data (PubChem)
aSyn tox rescue = rescues yeast growth from alpha-synuclein toxicity; Potency, µM (top dose mostly 46.1 µM), hits mostly activators; S. cerevisiae alpha-synuclein toxicity rescue, BacTiter-Glo growth, 24 h; 94,000 compounds, 0.02% hits; active means well fitted activation curve with a large enough effect
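Growth restoration measured by BacTiter-Glo luminescence after 24 hr at 30 deg C; alpha-synuclein yeast, raffinose-pregrown to mid-log, were added at OD600=0.02 in galactose medium onto pinned compounds.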
Large screens that a line does not name were inactive. The full list was thinned out, with hits kept by preference.

NC(=O)c1nsc(C(=O)N(Cc2ccccc2Cl)C(C(=O)NCC2CCCO2)c2ccc(O)cc2)c1N (stereo not drawn)	none
Cc1ccc(S(=O)(=O)c2nc(-c3ccc(F)cc3)oc2SCC(=O)c2ccccc2)cc1	none
O=C(NCCc1csc2nc(-c3ccccc3F)nn12)c1ccccc1C(F)(F)F	none
COc1cccc(CNS(=O)(=O)c2c(C)nc3scc(C)n3c2=O)c1	none
O=C(CCSCc1ccccc1Cl)NCc1ccc(F)cc1Cl	none
COC(=O)c1nnn(-c2ccsc2C(=O)OC)c1C(=O)OC	none
Cc1cc2n(n1)CCCN2C(=O)Nc1ccc(Cl)cc1	none
COc1ccc(NC(=O)C(NC(=O)/C=C\c2ccc3c(c2)OCO3)c2ccc(OC)cc2)cc1 (stereo not drawn)	none
CCCOc1ccc(Cc2c(COCC)[nH]c(=S)[nH]c2=O)cc1	none
CCn1c(SCc2ccccc2)nc2ccccc2c1=O	none
CCCN(CCC)CCCNC(=O)c1cc2c(=O)oc3ccc(C)cc3c2s1	aSyn tox rescue 13µM
COc1ccccc1C1=NS(=O)(=O)N(C)C(C(=O)Nc2cc(OC)c(OC)c(OC)c2)=C1	none
Cc1nc2scc(C)n2c(=O)c1S(=O)(=O)Nc1cccc(O)c1	none
O=c1c2ccc(Cl)cc2[nH]c(=S)n1CCC1=CCCCC1	none
CCOC(=O)c1cccc(NC(=O)Cn2c(=O)nc(-c3ccccc3)c3ccccc32)c1	none
CCOc1cc(N2CCOCC2)c(OCC)cc1NS(=O)(=O)c1ccc2c(c1)CC(=O)N2	none
O=C(CCSCc1ccc(Cl)cc1)NCc1ccc(F)cc1Cl	none
C/C(CC(=O)NCc1ccccc1Cl)=N/NC(=O)c1ccccn1	none
CCOC(=O)C1CCC(CN(Cc2ccc(Cl)cc2)S(=O)(=O)c2cccc(Cl)c2C)CC1 (stereo not drawn)	none
O=C(CSc1oc(-c2ccc(F)cc2)nc1S(=O)(=O)c1ccccc1)c1ccc(Cl)cc1	none
Cc1ccc(NC(=O)/C(C#N)=C/c2ccc(C)o2)cc1	none
CS(=O)(=O)N1CCN(C(=O)NC2CCCCC2)CC1	none
CC(=O)c1c(C)[nH]c(C(=O)OC(C)C(=O)Nc2cc(S(=O)(=O)N3CCCCC3)ccc2Cl)c1C (stereo not drawn)	none
Cc1ccc(-c2nc(S(=O)(=O)c3ccc(C)cc3)c(SCC(=O)c3ccccc3)o2)cc1	aSyn tox rescue 18µM
Cc1ccc2oc(=O)c3cc(C(=O)NCc4ccc(Cl)cc4)sc3c2c1	none
CCc1cccc(CC)c1NC(=O)c1c(C)oc2ccc(O)c(CN3CCOCC3)c12	none
CC1CN(c2ccccc2)c2nc3c(c(=O)[nH]c(=O)n3C)n2C1 (stereo not drawn)	none
O=C(CCSCc1cccc(Cl)c1)NCc1ccc(F)cc1Cl	aSyn tox rescue 28µM
COC(=O)c1ccc(OCC2c3cc(OC)c(OC)cc3CCN2C(=O)c2ccccc2C)cc1 (stereo not drawn)	none
Cc1nc2scc(C)n2c(=O)c1S(=O)(=O)Nc1cccc(C(F)(F)F)c1	aSyn tox rescue 11µM
Cc1ccc(CNC(=O)c2cc3c(=O)oc4ccc(C)cc4c3s2)cc1	none
Cc1nc(/C(N)=N/OC(=O)c2c(-c3ccccc3Cl)noc2C)cs1	none
C[C@H](CO)N1C[C@H](C)[C@H](CN(C)C(=O)Nc2ccc(N3CCN(C)CC3)cc2)OCc2cnnn2CCCC1=O	none
CCOCCCNC(=O)Cn1nc(-c2ccc(OC)c(OC)c2)ccc1=O	none
CC(C)C(NC(=O)c1ccco1)C(=O)OCC(=O)Nc1ccc(C(N)=O)cc1 (stereo not drawn)	none
CCNc1nc(-c2cc(C)n(Cc3ccco3)c2C)cs1	none
O=C(CN(C(=O)c1nsc(Cl)c1Cl)c1ccc(F)cc1)NC1CCCC1	none
